Sm TGR inh: S. mansoni TGR enzyme inhibition. Potency, µM (series often up to 114 µM), without a hit: at the top dose activity change, negative = inhibition, usual class: inhibitors. Q962Y6. purified TGR, DTNB reduction, TNB absorbance 405 nm. actives 3% (n = 360,000); further: on the % scale 0 is the no-effect control and ±100 the full control effect; nearly all actives have a fitted effect of over 60% in size
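First, TGR (20 nM dispensed) and NADPH were mixed with compound. Second, a 15 min room-temperature incubation followed. Third, further NADPH and then DTNB were added to start the reaction. Finally, TNB absorbance was monitored kinetically.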
Pf growth 96h: inhibits malaria parasite growth, 96 h; P. falciparum luciferase reporter growth, 96 h; actives 6.9% (n = 320,000); AID 504834; Potency, µM (series often up to 28.7 µM), inactives show at the highest dose activity change, negative = inhibition, hits mostly inhibitors; further: on the % scale 0 is the no-effect control and ±100 the full control effect
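Delayed-death screen, second-generation endpoint: infected erythrocytes, 2% hematocrit, 0.05% parasitemia final; 96 hours at 37 C, 5% CO2; luciferase detection reagent; luminescence decrease equals reduced growth.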
SARS PLpro yeast: inhibitors of SARS-CoV papain-like protease in yeast; AID 485353; actives 0.19% (n = 330,000); S. cerevisiae expressing SARS-CoV PLpro, growth rescue; Potency, µM (doses to about 32.9 µM), inactives show at the highest dose activity, positive = growth rescue, most hits filed as activators; calls by dose curve; further: 0% is about no effect; nearly all actives have a fitted effect of over 55% in size
Pf growth 48h: P. falciparum growth inhibition at 48 hours (one generation); actives 5.9% (n = 310,000); P. falciparum luciferase growth in erythrocytes, 48 h; AID 504832; Potency, µM (highest dose often 28.7 µM), inactives show top-dose activity change, negative = inhibition, actives largely listed as inhibitors; further: on the % scale 0 is the no-effect control and ±100 the full control effect
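A one-generation exposure of luciferase-tagged malaria parasites in RPMI 1640/Albumax erythrocyte culture, 37 C and 5% CO2. Inhibition is inferred from decreased luminescence after adding detection reagent.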
Active calls of the source: *; ? = inconclusive; . = not tested or not shown; [ ] = remark or other dose. Only some compounds are listed: those with a hit (about 12% of all), similar ones and a draw of the others. Unless noted, the call rests on the fitted dose curve; in most records, active means well fitted curve in the direction sought with a large enough effect; inconclusive means small, poorly fitted or top-dose-only effect, or another doubt; inactive means no such curve, though single readings can be large; an effect the other way counts as inactive or inconclusive. Potency means the concentration at half of the fitted maximal effect.

SMILES | Sm TGR inh | Pf growth 96h | SARS PLpro yeast | Pf growth 48h
Cc1ccc(NC(=O)c2sc3nc(N4CCOCC4)c4c(c3c2N)CC(C)(C)OC4)cc1 | -4% | 69% | -4% | ?
CC(=O)c1c(C(C)=O)c(C)n(NC(=O)c2ccc(Cl)cc2)c1C | -1% | 6% | 6% | .
Cc1ccc(CCNC(=O)c2ccc3nc4ccc(Cl)cc4c(=O)n3c2)cc1 | -3% | 9% | 1% | .
COc1ccccc1CN(Cc1cccnc1)S(=O)(=O)c1ccc(-n2cnnn2)c(OC)c1 | 6% | 8.3µM* | 19% | ?
CCOC(=O)C1=C(C)N=c2s/c(=C/c3cccc([N+](=O)[O-])c3O)c(=O)n2C1c1cc(OC)c(OC)c(OC)c1 (stereo unspecified) | ? | ? | 0% | 1µM*
Cc1sc2ncnc(N(C)Cc3ccco3)c2c1C | -2% | -29% | ? | .
COc1ccc(C(=O)NCCS(=O)(=O)N2CCc3ccccc3C2)cc1 | -4% | 18% | 0% | 28%
O=C1N(Cc2cccc(Cl)c2)C[C@@H]2C[C@@H](c3cccc4ncccc34)N3CCC[C@@]123 | 0% | 21% | -1% | 1.7µM*
CCOC(=O)c1cccc(Nc2cc(C)nc(C)n2)c1 | -1% | . | . | .
CCC(=NCCN1CCOCC1)c1c(O)n(-c2ccccc2C)c(=O)[nH]c1=O | 28µM* | -2%[5.75 µM] | -1% | 9%
COC(=O)c1cn(C(=O)c2ccc(OC)cc2)c2ccccc12 | 74% | ? | -9% | -3%
COC(=O)c1ccc(NC(=O)c2ccc[n+]([O-])c2)cc1 | -10% | 24% | 1% | 3%
CCOc1ccc(-c2nc3c(c(SCC(=O)N4CCCCC4)n2)Cc2cccc(OC)c2O3)cc1 | -1% | . | . | .
CC(C)(C)N1C(=O)c2ccccc2NC(=O)N1Cc1ccc(Br)cc1 | -3% | 8.3µM* | -5% | .
COc1ccc(OC2C(=O)N(c3ccc(C)c(C)c3)C2c2ccc(OC)c(OC)c2)cc1 (stereo unspecified) | -1% | ? | ? | 9.3µM*
CCN(CC)S(=O)(=O)c1ccc(NC(=O)c2ccc(N(C)S(C)(=O)=O)cc2)cc1 | -2% | 8.3µM* | 27% | 17µM*
COc1ccc(-c2cc(C(F)(F)F)nc(SCC(=O)Nc3cc(C)on3)n2)cc1 | 11% | 38% | -14% | -6%
CCOc1cc(CNc2ccc(CNc3ncn[nH]3)cc2)ccc1OCc1ccccc1 | -15% | 13µM* | 7% | ?
O=C(Nc1cccc2ccccc12)c1ccc(Br)o1 | -1% | 15µM* | -4% | 16%
COc1ccc(C)cc1NC(=O)C1CCC(CNS(=O)(=O)c2ccc3c(c2)CCCC(=O)N3)CC1 (stereo unspecified) | 4% | . | . | .
O=C(Nc1ccc2c(c1)CCC2)Nc1ccccc1F | -3% | 36% | -5% | 123%
Cc1ccc2nc(/C(C#N)=C\c3ccc(Oc4ccc([N+](=O)[O-])cn4)cc3)[nH]c2c1 | -11% | ? | -2% | 9.3µM*
CCCNC(=O)c1cccc(S(=O)(=O)N2CC3(C)CC2CC(C)(C)C3)c1 (stereo unspecified) | -20% | 13µM* | 3% | ?
CCOC(=O)CSc1nnc2n1C(C)(C)Cc1ccccc1-2 | -21% | ? | -20% | -13%
O=C(c1cnn2c(C(F)(F)F)cc(-c3ccccc3)nc12)N1CCCCC1c1cccnc1 (stereo unspecified) | . | ? | -2% | ?
SMILES | Sm TGR inh | Pf growth 96h | SARS PLpro yeast | Pf growth 48h
C(C#CCCCCCCCCC[n+]1ccccc1)#CCCCCCCCCC[n+]1ccccc1 | 40µM* | 0.093µM* | . | 0.29µM*
CC(C)(C)c1csc(N/N=C/c2cccnc2)n1 | -25% | ? | -5% | 13µM*
CN(C)S(=O)(=O)N(CC(=O)NCCSCc1c(F)cccc1Cl)c1ccccc1 | 17% | . | . | .
COCCCN1CC(=O)N2Cc3[nH]c4ccccc4c3C[C@H]2C1=O | 0% | 7% | 0% | 4%
CC(O)c1nc2ccccc2n1Cc1ccccc1 (stereo unspecified) | 5.6µM* | ? | -6% | -27%
O=C(CSC1=NS(=O)(=O)c2ccccc2N1)NCc1ccc(F)cc1 | 3% | 26% | 0% | 5%
CCc1ccc(NC(=O)NCCCN2CCCC2=O)cc1 | 14% | 35% | 8% | 38%
COCCn1nnnc1C(c1cccs1)N1CCN(c2nc3ccccc3s2)CC1 (stereo unspecified) | 11% | ? | -14% | ?
CCOc1ccc2ccccc2c1CNCCN1CCOCC1 | -2% | 5.2µM* | -1% | 13µM*
O=C(CN1C(=O)c2ccccc2S1(=O)=O)NCc1ccc2c(c1)OCO2 | -15% | 9.3µM* | 3% | -5%
O=C(CCCN1CCC(n2c(=O)[nH]c3ccccc32)CC1)c1ccc(F)cc1 | -11% | 10µM* | . | 0.81µM*
COc1ccc(-c2sc3ccc(N4CCOCC4)cc3c2C#CC(C)(C)O)cc1 | -19% | 2.6µM* | -2% | ?
Cc1ccc(C2c3[nH]c4ccccc4c3C[C@H]3C(=O)N(c4ccccc4C(=O)N4CCC[C@H]4C(=O)O)C(=O)N23)cc1 (stereo partly specified) | 0% | 10µM* | 6% | ?
CCC(Nc1ccc(-c2nc(-c3cccnc3)no2)cc1[N+](=O)[O-])c1ccccc1 (stereo unspecified) | -5% | . | . | .
CCc1nc(SCC(=O)Nc2cc(OC)ccc2OC)c2c(C)c(C)sc2n1 | 2% | 37% | -1% | ?
COc1ccc(-c2c(C#Cc3ccsc3)c3ccccc3n2C)cc1 | 20µM* | 3.3µM* | -14% | ?
CCCCNC(=O)CC1N=C2c3ccccc3N=C(SCC(=O)Nc3ccccc3OC)N2C1=O (stereo unspecified) | 9% | 64% | -16% | 10µM*
Cc1c(C)n(C)c2ccc(C(=O)NCCCN3CCCCC3C)cc12 (stereo unspecified) | 9% | 6.6µM* | 12% | -22%
O=C(OCc1cccc(Cl)c1)c1cc(S(=O)(=O)N2CCCCC2)ccc1N1CCOCC1 | 1% | 13µM* | -3% | ?
Cc1occc1C(=O)N/N=C/c1ccc(OCc2ccccc2)cc1 | -1% | 10µM* | -2% | ?
Cc1ccc(Sc2ccc(NC(=O)CCl)cc2)c(C)c1 | ? | ? | -17% | 8.3µM*
Cc1cccc(NC(=O)N(Cc2cc3cc(C)ccc3[nH]c2=O)CC2COCCO2)c1 (stereo unspecified) | 5%[57.1 µM] | 16% | 2% | ?
Cc1ccc(C(=O)N(C)Cc2ccc(N3CCOCC3)cc2)cc1S(=O)(=O)NCc1ccccc1 | ? | ? | -2% | 10µM*
O=C1CC(NCCN2CCOCC2)C(=O)N1Cc1ccc(N2CCCC2=O)cc1 (stereo unspecified) | ? | 4.1µM* | 1% | 5%
CCOc1cccc(Nc2cc3n(c(=O)n2)CCc2cc(OC)c(OC)cc2-3)c1 | 26% | 3.7µM* | 7% | ?
CN(C)S(=O)(=O)c1cccc(C(=O)Nc2ccc(N3CCOCC3)cc2)c1 | -15% | 20% | 0% | 1%
CC1CCN(c2ccc(NC(=S)NC(=O)c3ccc(-c4cccc([N+](=O)[O-])c4)o3)cc2)CC1 | ? | . | -6% | 4.7µM*
CC(=O)N1c2ccc(S(=O)(=O)N3CCCCC3)cc2CC1C(=O)NCc1cccc(Cl)c1 (stereo unspecified) | -1% | ? | 2% | -8%
CCC[C@@H](CN[C@@H](CNC)C(C)C)NCCCCc1ccccc1 | 4% | 12µM* | -2% | ?
